Results filed as inconclusive are left out. Active and inactive are the calls of the source. Calls come from the whole dose curve; as a rule, active = well fitted cell-killing curve with a large enough effect; inconclusive = small, poorly fitted or top-dose-only effect, or effect the other way; inactive = no such curve, though single readings can be large or run the other way.
system: CAOV3; experiment: Confirmatory qHTS for gynecologic anti-cancer compounds from libraries of approved drugs and bioactive compounds; conditions: gynecologic cancer cell panel viability, ATPlite luminescence, 48 h; series mostly up to 57.6 µM; note: nearly all actives have a fitted effect of over 55% in size
Procedure, shortened: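 ATP-based luminescent viability (ATPlite) after 48 h drug treatment at 37 °C, 5% CO2, across 57.5 uM–0.977 nM in 1:3 steps. Cells seeded at 1,000 per well 16 h beforehand; IC50 values computed, HEK 293T as selectivity control.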
Potency is the fitted concentration of half-maximal effect.

Row | SMILES | Potency
1 | Fc1cc(-c2cccc3ncc(-c4cnn(C5CCNCC5)c4)nc23)cc(F)c1CN1CCOCC1 | 27.3 µM (active)
2 | NC(=O)Nc1cc(-c2cccc(F)c2)sc1C(=O)NC1CCCNC1 (stereo not given) | 1.22 µM (active)
3 | CC(=O)OC12COC1CC(O)C1(C)C(=O)C(O)C3=C(C)C(OC(=O)C(O)C(NC(=O)OC(C)(C)C)c4ccccc4)CC(O)(C(OC(=O)c4ccccc4)C21)C3(C)C (stereo not given) | inactive
4 | NC(=O)c1cnc(-c2ccc(C3(N)CCC3)cc2)c(-c2ccccc2)c1 | 30.6 µM (active)
5 | COc1cc(N2CCC(N3CCN(C)CC3)CC2)ccc1Nc1ncc(Cl)c(Nc2ccccc2S(=O)(=O)C(C)C)n1 | 3.43 µM (active)
6 | Cc1nc(N)sc1-c1ccnc(Nc2ccc(N3CCOCC3)cc2)n1 | 3.43 µM (active)
7 | O=C(NOC[C@H](O)CO)c1ccc(F)c(F)c1Nc1ccc(I)cc1F | inactive
8 | CN1CCN(c2cccc(Nc3nc4c(-c5ccc(S(C)(=O)=O)cc5)cccn4n3)c2)CC1 | 27.3 µM (active)
9 | CCCc1nn(C)c2c(=O)[nH]c(-c3cc(S(=O)(=O)N4CCN(C)CC4)ccc3OCC)nc12 | inactive
10 | CCS(=O)(=O)N1CCN(c2ccc(Nc3ncc(C(N)=O)c(NC4CC4)n3)cc2)CC1 | 6.85 µM (active)
11 | CC(Oc1ccc2[nH]nc(/C=C/c3cnn(CCO)c3)c2c1)c1c(Cl)cncc1Cl (stereo not given) | 2.73 µM (active)
12 | CC(C)Nc1cc(-c2c[nH]c(C(=O)N[C@H](CO)c3cccc(Cl)c3)c2)c(Cl)cn1 | inactive
13 | C[C@]12CCC(=O)C=C1CC[C@@H]1[C@@H]2[C@@H](O)C[C@@]2(C)[C@H]1CC[C@]2(O)C(=O)CO | inactive
14 | Cc1ccccc1C(OCCN(C)C)c1ccccc1 (stereo not given) | inactive
15 | O=c1c2ccccc2nc2n1CCc1c-2[nH]c2ccccc12 | inactive
16 | O=C(c1ccc(/C=C/c2n[nH]c3ccccc23)cc1)N1CCNCC1 | 19.3 µM (active)
17 | C[C@]12CCC(=O)C=C1[C@@H]1C[C@@H]1[C@H]1[C@@H]3[C@@H]4C[C@@H]4[C@@]4(CCC(=O)O4)[C@@]3(C)CC[C@@H]12 | inactive
18 | CN1C2CCC1CC(OC(=O)[C@H](CO)c1ccccc1)C2 (stereo not given in full) | inactive
19 | Cc1ccc(C(=O)Nc2cccc(C(F)(F)F)c2)cc1-c1ccc2nc(NCCN3CCOCC3)ncc2c1 | 24.3 µM (active)
20 | CCC1C(=O)N(C)c2cnc(Nc3ccc(C(=O)NC4CCC(N5CCN(CC6CC6)CC5)CC4)cc3OC)nc2N1C(C)C (stereo not given) | 2.17 µM (active)

Reference: PubChem BioAssay AID1345085 (National Center for Advancing Translational Sciences (NCATS), 2018)
